As usually defined, the inhibition is the drop in the measured response relative to a control, in per cent.

Among the data in PubChem BioAssay AID1117319 (Southern Research Institute, 2015) are inhibition values, retold here.

The campaign covered roughly 260,000 compounds. About 1,500 (0.58%) were called active. Inconclusive results (about 5%) are left out.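 Rule for the calls: active = inhibition above a set limit at one or more doses, reproduced on every date tested; inconclusive = results disagree between test dates, or hit never tested in dose response; inactive = the rest.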 Not all results are given here. Potency and affinity values are given separately.

The experiment addresses Virion infectivity factor (Human immunodeficiency virus type 1 group M subtype B (isolate BH10)) + Virion infectivity factor (Human immunodeficiency virus type 1 group M subtype B (isolate BRU/LAI)) + Virion infectivity factor (Human immunodeficiency virus type 1 group M subtype B (isolate PCV12)) + Virion infectivity factor (Human immunodeficiency virus type 1 group M subtype B (isolate HXB2)) + DNA dC->dU-editing enzyme APOBEC-3G (Homo sapiens) (UniProt P69720+P69721+P69722+P69723+Q9HC16). The experiment is described as follows: HIV-1 Vif–A3G interaction blockers – biochemical, TR-FRET, GST-Vif 1-94, biotin-A3G peptide, dose response retest, primary screen (AID 1117319).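 Note: Vif residues 1-94 fused to GST binding biotinylated APOBEC3G peptide 110-148; 0% = full assay without inhibitor and 100% = GST in place of GST-Vif.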 The note with it: TR-FRET GST-Vif / biotin-A3G peptide binding; active compounds read high. For orientation: Time-resolved FRET reads energy transfer from a long-lived donor to a nearby acceptor.
Take `O=C(Nc1ccccc1)c1ccc(Cn2cc(C(F)(F)F)ccc2=O)cc1`: the inhibition was -1.59% (inactive).
Then `O=S(=O)(NCc1ccccn1)c1ccc2c(c1)OCCO2`, with -0.75% (inactive).
Then `CCOc1ccc(C(=O)NCC(=O)NCC(c2ccco2)N2CCCCC2)cc1` (configuration not stated), with -8.81% (inactive); and `CC[n+]1c(/C=C2\C=C(C)CC(C)C2)sc2ccccc21` (configuration not stated), with 26% (inactive).
Under `CC[n+]1c(/C=C2\C=C(C)CC(C)(C)C2)sc2ccccc21` stands 25.8% (inactive).
As to `CCCCOc1ccc(/C=c2\sc3ncnn3c2=O)cc1`, the inhibition is 6.23% (inactive).
Under `CCSc1nc2c(sc3nc(C)cc(C)c32)c(=O)[nH]1` stands -3.63% (inactive).
With `CCOCCCNC(=O)C(NC(=O)C1CCC(=O)N1)c1ccc(C)cc1` (configuration not stated), the inhibition was 8.49% (inactive).
As for `C#CC(C)OC(=O)Nc1cnccc1C(F)(F)F` (configuration not stated), the inhibition is 31.2% (inactive).
Then `O=C(CN1C(=O)C(=O)N(C2CCCC2)C1=O)Nc1ccc(N2CCOCC2)cc1`, with -7.86% (inactive).
Then `Cc1ccc(CN2C(=O)CC(Nc3ccc(N4CCOCC4)cc3)C2=O)cc1` (configuration not stated), with 4.98% (inactive); and `Cc1ccc(NC2CC(=O)N(c3ccc(N4CCCCC4)cc3)C2=O)cc1` (configuration not stated), with 25.5% (inactive).
Then `COc1cccc(N2C(=O)CC(Nc3ccc(N4CCOCC4)cc3)C2=O)c1` (configuration not stated), with 27.7% (inactive); and `COc1ccc(NC2CC(=O)N(C(C)C)C2=O)cc1` (configuration not stated), with 1.77% (inactive); and `O=C1CC(Nc2ccc(N3CCOCC3)cc2)C(=O)N1c1ccccc1` (configuration not stated), with 16.9% (inactive).
`CC(C)CC(=O)Nc1ccc(N2CCOCC2)cc1`: the inhibition was -0.35% (inactive).
Turning to `O=C1CC(Nc2ccccc2)C(=O)N1c1ccc(N2CCOCC2)cc1` (configuration not stated), the inhibition was 29% (inactive).
On to `COc1cccc(CC(NC(C)=O)C(=O)NC2CCN(S(=O)(=O)c3ccc(F)cc3)CC2)c1OC` (configuration not stated), for which the inhibition was -17.6% (inactive).
Then `CCCCn1c(N)c(N(CCOC)C(=O)CCCc2nc3ccccc3c(=O)[nH]2)c(=O)[nH]c1=O`, with -0.43% (inactive).
Consider `COc1ccc(CC(=O)NCCS(=O)(=O)N2CCN(c3ccccc3OC)CC2)cc1`, for which the inhibition was -3.77% (inactive).
Then `CCOc1ccc(CCNC(=O)COC(=O)Cc2c[nH]c3ccccc23)cc1OCC`, with 2.44% (inactive).
Then `CCOCCCNCc1cccc(OC)c1`, with -0.48% (inactive); and `CN1CCN(S(=O)(=O)c2ccc(Oc3ccc(Br)cc3F)nc2)CC1`, with -0.65% (inactive).
For the compound `COc1cccc(CC(=O)OCC(=O)c2cc(OC)ccc2OC)c1`, the inhibition was 18.9% (inactive).
Then `Cc1cc(C)cc(N2CN=c3s/c(=C\c4ccco4)c(=O)n3C2)c1`, with 3.97% (inactive); and `CC(=O)Nc1ccc(NC2=C(Cl)C(=O)c3ccccc3C2=O)cc1`, with 11.5% (inactive).
Then `CCCC(=O)Nc1ccccc1NC(=O)CCC`, with 16.5% (inactive); and `CCC(=O)Nc1c(C)cc(C)cc1Cl`, with 1.1% (inactive); and `CN(C)c1ccc(NC2=C(Cl)C(=O)c3ccccc3C2=O)cc1`, with 20.1% (inactive).
Under `O=C(Nc1ccc2cn[nH]c2c1)c1c(Cl)cccc1Cl` stands 2.79% (inactive).
For the compound `CCNC1=C(Cl)C(=O)c2ccccc2C1=O`, the inhibition is 2.59% (inactive).
Then `O=C1C(Cl)=C(Nc2ccccc2)C(=O)c2ccccc21`, with -1.3% (inactive); and `O=C1C(Cl)=C(NC(=O)c2ccccc2)C(=O)C(Cl)=C1NC(=O)c1ccccc1`, with 20.2% (inactive); and `CC(c1ccccc1)C1NC(C(=O)O)CS1` (configuration not stated), with -0.34% (inactive).
Then `Cc1ccc(CN2CCSc3ccc(C(=O)NCc4cccnc4)cc32)cc1`, with -7.4% (inactive).
For the compound `COc1ccc(C(=O)/C=C2/C(=O)Nc3ccccc32)cc1`, the inhibition is 11.7% (inactive).
On to `Cc1[nH]n(-c2ccccc2)c(=O)c1/C=C1\C=NN=C1c1ccccc1`, for which the inhibition was -6.22% (inactive).
Under `COC(=O)c1c(NC(=O)c2nc3nc(C)cc(C(F)F)n3n2)sc2c1CCC2` stands -2.56% (inactive).
Take `CCN(CC)C(=O)c1sc(NC(=O)C(Sc2ccccc2)c2ccccc2)c(C(=O)OC(C)C)c1C` (configuration not stated): the inhibition is -1.62% (inactive).
Under `CC(/C=N/n1c(-c2ccccc2)n[nH]c1=S)=C\c1ccco1` stands 29% (inactive); under `Cc1cc(-c2n[nH]c(=S)n2/N=C/c2ccc(C)o2)n[nH]1`, 27.9% (inactive); under `CC(/C=N/n1c(-c2ccc(Cl)cc2)n[nH]c1=S)=C\c1ccco1`, 27.8% (inactive).
Regarding `C(/C=C/c1ccco1)=N/N1CCN(c2ccccc2)CC1`, the inhibition is 18.8% (inactive).
Under `Cc1cccc(-c2n[nH]c(=S)n2/N=C/c2ccco2)c1` stands -4.06% (inactive).
As to `S=c1[nH]nc(-c2cccnc2)n1/N=C/C=C/c1ccccc1`, the inhibition is 32.9% (inactive).
With `C(=C\c1ccccc1)/C=N/n1cnnc1`, the inhibition is 17.7% (inactive).
In the case of `S=c1[nH]nc(-c2cccnc2)n1/N=C/c1ccco1`, the inhibition was 3.51% (inactive).
Then `O=C(COC(=O)Cn1cnc2ccccc21)Nc1ccc(F)c(F)c1`, with -4.98% (inactive).
Turning to `C=CCSc1nnc(CNC(=O)c2ccccc2C)n1C(C)C`, the inhibition is 4.54% (inactive).
Consider `CC(NC(=O)C(=S)N1CCN(C)CC1)c1ccccc1` (configuration not stated), for which the inhibition was 0.7% (inactive).
With `C=CCN1/C(=C2/SC(=S)N(C)C2=O)Sc2ccccc21`, the inhibition was 11.3% (inactive).
`CCc1noc(C)c1C(=O)OC(C)C(=O)Nc1ccccc1OC` (configuration not stated): the inhibition was 3.88% (inactive).
Under `Cn1nc(-c2ccccc2F)c2cc(C(=O)Nc3ccc4c(c3)OCCO4)sc21` stands -1.77% (inactive); under `COc1cccc(-c2nn(C)c3sc(C(=O)NCc4ccc5c(c4)OCO5)cc23)c1`, -2.11% (inactive).
For `Cc1nn(CC(=O)NC2CCS(=O)(=O)C2)c(C)c1[N+](=O)[O-]` (configuration not stated), the inhibition is -7.13% (inactive).
Then `Cc1cc(S(=O)(=O)N2CCOCC2)ccc1OCC(=O)N1CCCCC1`, with 25.7% (inactive); and `Cc1ccc(NC(=O)CCNS(=O)(=O)c2cccc3nonc23)cc1`, with 2.21% (inactive); and `CCc1cccc(NC(=O)CCNS(=O)(=O)c2cccc3nonc23)c1`, with 9.44% (inactive).
With `CC(C)Cn1c2c(c(=O)[nH]c1=O)C(NS(=O)(=O)c1ccc(Cl)cc1)(C(F)(F)F)C(=O)N2` (configuration not stated), the inhibition was -5.6% (inactive).
Then `COc1cccc(C(=S)N2CCCC2)c1OC`, with 0.47% (inactive).
Under `O=C1C2CCCN2C(=O)N1CCCN1CCN(c2ccc([N+](=O)[O-])cc2)CC1` (configuration not stated) stands -0.31% (inactive); under `O=C1C2CCCN2C(=O)N1CCCCN1CCN(c2ccc(F)cc2)CC1` (configuration not stated), -0.87% (inactive).
